# Compound activity deposited in PubChem by National Center for Advancing Translational Sciences (NCATS).
# Rows were chosen to be rich in hits. Some 2.4% of all compounds tested hit in one or more screens of this group.
# Rango release inh: qHTS Assay for Inhibitors of RanGTP induced Rango (Ran-regulated importin-beta cargo) - Importin beta complex dissociation. 340,000 compounds, 0.071% hits. Snurportin-1 (Homo sapiens) + GTP-binding nuclear protein Ran (Homo sapiens) + Importin …. Potency, µM (series often up to 46.1 µM), inactives show top-dose activity change, negative = inhibition. Biochemical FRET Rango-importin beta, RanGTP-induced dissociation; calls by dose curve; also: % of control where 0% means no effect; nearly all actives have a fitted effect of over 45% in size
#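 Rango (0.1 uM)–importin beta (0.25 uM) complex; RanGTP-RCC1 trigger; 45 min RT; CFP/YFP FRET read.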
# PGK inhibitor: qHTS Assay to Find Inhibitors of Phosphoglycerate Kinase; Phosphoglycerate kinase, glycosomal (Trypanosoma brucei brucei), P07378; PGK/GAPDH coupled, Kinase-Glo luminescence, 60 min; Potency, µM (highest dose often 57.5 µM), inactives show top-dose activity change, negative = inhibition, hits mostly inhibitors; 380,000 compounds, 0.043% hits; AID 602233, 2012; also: % is scaled to controls: 0 for no effect and ±100 for the full control effect; nearly all actives have a fitted effect of over 60% in size
#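 Recombinant glycosomal PGK reaction used 1,3-bisphosphoglycerate generated in-well by GAPDH (100nM final) in 100mM TEA pH 7.6, 5mM MgCl2, 0.01% Tween-20. After 60 minutes at room temperature, ATP was read by Kinase-Glo Plus luminescence end-point.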
# ELG1 DNA repair: qHTS screen for small molecules that inhibit ELG1-dependent DNA repair in human embryonic kidney (HEK293T) cells expressing luciferase-tagged ELG1; HEK293T ELG1-luciferase reporter, luminescence, 16 h; DNA damage induced by 5-fluorouridine; Potency, µM (doses to about 46.1 µM), for inactives: at the highest dose activity change, negative = inhibition, hits mostly inhibitors; 330,000 compounds, 2.3% hits; also: % is scaled to controls: 0 for no effect and ±100 for the full control effect; nearly all actives have a fitted effect of over 55% in size
#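 Overnight (16 hr) co-exposure of 2,000 cells/well to 5-fluorouridine and compound at 37 °C preceded detection. Luciferase was quantified via ONE-Glo luminescence; loss of signal denotes inhibition.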
# PKM2 activator: qHTS Assay for Activators of Human Muscle isoform 2 Pyruvate Kinase; Pyruvate kinase PKM (Homo sapiens), P14618; purified PKM2, Kinase-Glo ATP luminescence, activation; response scale: 0% is enzyme alone, no compound; Potency, µM (highest dose often 57.5 µM), for the others: at the highest dose activation, hits mostly activators; 260,000 compounds, 0.34% hits; AID 1631, 2009; also: % is scaled to controls: 0 for no effect and ±100 for the full control effect; nearly all actives have a fitted effect of over 55% in size
#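 Purified hPK-M2 (>95%) run at intermediate activity with 0.1 mM ADP and 0.5 mM PEP in 50 mM imidazole pH 7.2, KCl, MgCl2; 1 h room temperature. ATP formed read by Kinase-Glo luminescence; normalized to uninhibited and no-enzyme controls.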
# Rango complex inh: qHTS Assay for Inhibitors of Rango (Ran-regulated importin-beta cargo) - Importin beta complex formation; Rango CFP/YFP FRET sensor + importin beta, 45 min; Potency, µM (top dose mostly 92.2 µM), without a hit: top-dose inhibition of complex formation; 340,000 compounds, 0.031% hits; AID 540263, 2011; calls by dose curve;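 also: 0% = DMSO wells and 100% = buffer wells lacking importin beta; nearly all actives have a fitted effect of over 15% in size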
# Target sequence (Q14974 whole entry, looked up): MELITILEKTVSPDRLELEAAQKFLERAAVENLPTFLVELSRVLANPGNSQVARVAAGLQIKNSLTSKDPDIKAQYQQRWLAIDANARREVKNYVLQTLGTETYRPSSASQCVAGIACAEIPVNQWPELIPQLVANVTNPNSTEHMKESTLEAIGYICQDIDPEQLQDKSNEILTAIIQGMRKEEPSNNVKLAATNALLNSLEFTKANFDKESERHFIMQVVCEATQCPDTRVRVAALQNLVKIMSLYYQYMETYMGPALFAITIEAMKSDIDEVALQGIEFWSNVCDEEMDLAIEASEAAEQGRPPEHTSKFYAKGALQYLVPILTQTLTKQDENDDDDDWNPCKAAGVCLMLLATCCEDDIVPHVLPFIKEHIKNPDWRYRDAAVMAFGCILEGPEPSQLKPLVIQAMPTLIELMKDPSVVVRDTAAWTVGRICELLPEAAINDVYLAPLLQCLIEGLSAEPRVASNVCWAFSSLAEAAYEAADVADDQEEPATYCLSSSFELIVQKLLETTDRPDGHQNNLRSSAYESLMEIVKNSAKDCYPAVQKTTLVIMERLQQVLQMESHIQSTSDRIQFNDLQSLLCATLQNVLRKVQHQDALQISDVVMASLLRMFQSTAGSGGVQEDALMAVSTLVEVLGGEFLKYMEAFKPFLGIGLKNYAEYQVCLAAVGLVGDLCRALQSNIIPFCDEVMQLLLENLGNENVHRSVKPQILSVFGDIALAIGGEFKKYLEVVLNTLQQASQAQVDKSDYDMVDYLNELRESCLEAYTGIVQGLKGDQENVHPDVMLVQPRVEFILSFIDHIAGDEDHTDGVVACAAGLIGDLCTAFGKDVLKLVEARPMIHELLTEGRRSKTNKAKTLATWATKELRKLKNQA
#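 FRET biosensor (snurportin 1 IBB flanked by EYFP and cerulean), 50 nM, with compound 5 min, then 0.125 microM importin beta in PBS, 1 mM DTT, 0.02% Tween-20, 0.1% BSA. CFP/YFP ratio read after 45 min at room temperature; pre-read flags interference.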
# Tb PFK block: qHTS Assay to Find Inhibitors of T. brucei phosphofructokinase | ATP-dependent 6-phosphofructokinase (Trypanosoma brucei brucei), O15648 | 330,000 compounds, 0.17% hits | T. brucei PFK, ADP-Glo luminescence | Potency, µM (top dose mostly 57.5 µM), for inactives: at the top dose activity, negative = inhibition, hits mostly inhibitors;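 also: 0% = uninhibited 1x PFK enzyme wells and -100% = no-enzyme wells; nearly all actives have a fitted effect of over 60% in size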
#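 Activity is normalized to no-enzyme wells (full inhibition) and 1.25 nM enzyme wells (no inhibition). Reaction: 0.5 mM F6P, 0.1 mM ATP, 45 min RT, ADP-Glo luminescence; concentration-response curves fitted and classed by quality.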
# The depositor's hits bear a star; i = inactive; ? = inconclusive; / = no result given; [ ] = another dose, or the depositor's remark. Unless noted, calls follow the shape of the dose curve; as a rule, active = well fitted curve in the direction sought with a large enough effect; inconclusive = small, poorly fitted or top-dose-only effect, or another doubt; inactive = no such curve, though single readings can be large; an effect the other way counts as inactive or inconclusive. Potency is read from the fitted curve at half-maximal effect.
SMILES,Rango release inh,PGK inhibitor,ELG1 DNA repair,PKM2 activator,Rango complex inh,Tb PFK block
CCOC(=O)N1CCN(C(=O)COc2cccc3c2CCN(Cc2ccc(F)cc2)C3=O)CC1,0%,-6%,21µM*,10%,4%,0%
CCn1c(SCC(=O)Nc2cccc(OC)c2)nc2ccccc2c1=O,-4%,-6%,23µM*,11%,-2%,8%
Cc1ccc(Cn2nc(C)c(C(=O)NCC(c3cccs3)N3CCOCC3)c2Cl)cc1 (stereo not given),-10%,i,5.6µM*,/,1%,1%
COC(=O)CCC(=O)OC1(C)C(=O)C2=CN(c3ccccc3)C(c3ccc(OC)cc3)=CC2=C(Br)C1=O (stereo not given),16µM*,-6%,/,-2%[11.5 µM],?,/
Cc1cccc(Nc2nc(N)c([N+](=O)[O-])c(N3CCOCC3)n2)c1,28%,0%,?,2%,6%,0%
Cc1ccc(NC(=O)c2sc3nc(N4CCOCC4)c4c(c3c2N)CC(C)(C)OC4)cc1,-8%,-3%,?,/,2%,-1%
O=C(OCC(=O)c1ccc[nH]1)c1ccccc1,0%,5%,?,-7%,-2%,0%
CCCN(C(=O)c1cc(S(=O)(=O)N2CCc3ccccc32)cn1C)c1ccc(OCC)cc1,/,-4%,/,/,/,/
c1ccc(-c2nnc(-c3ccccn3)nc2NC2CCCCC2)cc1,12%,-1%,18µM*,-10%,4%,-2%
COc1cc(OC)c(OC)cc1/C=N/NC(=O)CSc1ccccc1F,19%,-3%,-16%,/,0%,-2%
C=CCN(c1ccccc1OC)S(=O)(=O)c1cccc(C(=O)NC2=NCCS2)c1,4%,0%,23µM*,/,0%,7%
CCOC(=O)c1cnc(-n2nc(C)cc2C)nc1NC,-6%,15%,-10%,0%,-4%,-2%
CCCCc1cc(=O)oc2cc(C)cc(OCC(=O)NC(Cc3ccc(Cl)cc3)C(=O)O)c12 (stereo not given),7%,-9%,-15%,-5%,-3%,1%
CCc1cc2c(=O)c(-c3nc4ccccc4[nH]3)coc2c(CN2CCCCC2)c1O,-9%,-8%,?,-1%,0%,3%
Cc1cccc(NC2(C(=O)O)CCCC2)c1,-5%,i,/,/,-2%,/
CC12OC1C1(O)CCCC1=CC2=O (stereo not given),/,/,-12%,3%,/,1%
Cc1nccc(-c2cccc(N/N=C(\C#N)C(=O)c3ccccc3)c2)n1,6%,-3%,15µM*,2%,?,3%
COc1ccc(CCNC(=O)c2ccc(Cl)c(S(=O)(=O)N(C)c3ccccc3)c2)cc1,-11%,-5%,16µM*,-4%,0%,-1%
CC1CCN(C(=O)C2CCCN(c3ncnc4c3nc3n4CCCCC3)C2)CC1 (stereo not given),-9%,1%,-21%,/,0%,1%
CSc1cccc(NS(=O)(=O)c2ccc(C(C)=O)cc2)c1,20%,1%,7.3µM*,16%,0%,-12%
COc1ccc(-c2[nH]c(-c3ccc(F)cc3)nc2SCC(=O)NCc2ccco2)cc1OC,0%,2%,18µM*,-13%,0%,-6%
COc1cccc(-c2nc(SCc3cc(=O)c4ccc(C)c(C)c4[nH]3)n[nH]2)c1,/,-6%,/,/,/,/
